The values that follow come from PubChem BioAssay.

Activity calls are given as the source filed them.

The nature of assay [1]: small molecules captured by biotinylated probe aFSTL3 – biochemical, small-molecule microarray, fluorescence 635/667, stem cell growth factor project, primary screen (AID 1064).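 Further: measures binding of the biotinylated anti-FSTL3 antibody to printed compounds.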 Particulars: higher = more signal.
Assay [2] can be described thus: binders from COS7 lysate, DM2A8 probe, primary screen, torsin A project, cell lysate, small-molecule microarray, fluorescence 635/667 (AID 1065). The following applies: higher = more signal, COS7 lysate expressing mutant human TOR1A.
Assay [3] in a line: small molecules captured by biotinylated probe aFGF2 – biochemical, small-molecule microarray, fluorescence 635/667, stem cell growth factor project, primary screen (AID 1067).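 Further: measures binding of biotinylated aFGF2 protein to printed compounds on slides; z-score merges feature fluorescence and signal-to-noise across triplicate slides.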 The following applies: higher = more signal.
The nature of assay [4]: small molecules captured by biotinylated probe aFGF10 – biochemical, small-molecule microarray, fluorescence 635/667, stem cell growth factor project, primary screen (AID 1071).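 Further: score merges 667 nm spot intensity and signal to noise from triplicate slides.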 The following applies: higher = more signal.
Assay [5] concerns the target Neurogenic locus notch homolog protein 2 (Homo sapiens) (UniProt Q04721). The experiment in a line: small molecules binding Notch2 protein – biochemical, small-molecule microarray, 635 nm fluorescence, stem cell growth factors, primary screen (AID 1073). The following applies: higher = more signal.
In assay [6] the target is Pro-neuregulin-1, membrane-bound isoform (Homo sapiens) (UniProt Q02297). The experiment in a line: small molecules binding neuregulin-1 protein – biochemical, small-molecule microarray, fluorescence 635/667, psychiatric disease protein project, primary screen (AID 1075).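 Further: score combines 667 nm spot fluorescence with signal to noise.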 The following applies: NRG1 binding, 635 nm fluorescence, higher = more signal.
Pro-neuregulin-1, membrane-bound isoform (Homo sapiens), sequence (Q02297 whole entry, looked up, the tested form may be a part, canonical isoform): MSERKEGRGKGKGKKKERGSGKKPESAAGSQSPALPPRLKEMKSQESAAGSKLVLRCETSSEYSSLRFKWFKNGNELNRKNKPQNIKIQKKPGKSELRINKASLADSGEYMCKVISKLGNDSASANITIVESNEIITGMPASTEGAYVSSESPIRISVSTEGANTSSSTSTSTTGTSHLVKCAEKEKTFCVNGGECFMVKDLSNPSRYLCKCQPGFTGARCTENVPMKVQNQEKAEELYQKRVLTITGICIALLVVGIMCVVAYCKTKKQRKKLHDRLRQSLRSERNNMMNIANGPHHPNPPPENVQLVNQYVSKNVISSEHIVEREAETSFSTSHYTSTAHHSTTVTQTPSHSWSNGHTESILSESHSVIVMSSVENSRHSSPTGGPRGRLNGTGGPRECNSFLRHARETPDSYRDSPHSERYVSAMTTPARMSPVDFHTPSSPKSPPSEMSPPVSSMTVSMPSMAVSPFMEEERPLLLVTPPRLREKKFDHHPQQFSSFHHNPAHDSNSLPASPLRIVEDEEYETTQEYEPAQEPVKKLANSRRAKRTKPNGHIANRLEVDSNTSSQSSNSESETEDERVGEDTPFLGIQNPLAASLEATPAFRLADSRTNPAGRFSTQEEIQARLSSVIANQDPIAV
Assay [7] deals with Neuregulin-1 EGF-like domain. The experiment in a line: small molecules binding NRG1 EGF domain – biochemical, small-molecule microarray, 635 nm fluorescence, primary screen (AID 1081).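 Further: binding of the protein to compounds printed on small-molecule microarray slides.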 Particulars: higher = more signal.
Assay [8] in a line: FRG1 expression reporter modulators in myotubes – cell-based, C2C12 myotubes, firefly/Renilla luciferase, luminescence, FRG1 inhibition for FSHD, primary screen (AID 1084). Particulars: FRG1 promoter luciferase, higher = more signal, called active from +8 up or from −8 down.
Assay [9] can be described thus: small molecules captured by biotinylated probe aFST – biochemical, small-molecule microarray, fluorescence 635/667, stem cell growth factor project, primary screen (AID 1086).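 Further: score merges 667 nm fluorescence with signal-to-noise of each printed compound spot.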 Particulars: higher = more signal.
Assay [10] is described as follows: binders of probe aHhip on microarray, primary screen, stem cell growth factor project, biochemical, small-molecule microarray, fluorescence 635/667 (AID 1087).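 Further: score merges spot fluorescence at 667nm with spot signal to noise ratio.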 The following applies: higher = more signal.

Neurogenic locus notch homolog protein 2 (Homo sapiens), sequence (Q04721 whole entry, looked up, canonical isoform): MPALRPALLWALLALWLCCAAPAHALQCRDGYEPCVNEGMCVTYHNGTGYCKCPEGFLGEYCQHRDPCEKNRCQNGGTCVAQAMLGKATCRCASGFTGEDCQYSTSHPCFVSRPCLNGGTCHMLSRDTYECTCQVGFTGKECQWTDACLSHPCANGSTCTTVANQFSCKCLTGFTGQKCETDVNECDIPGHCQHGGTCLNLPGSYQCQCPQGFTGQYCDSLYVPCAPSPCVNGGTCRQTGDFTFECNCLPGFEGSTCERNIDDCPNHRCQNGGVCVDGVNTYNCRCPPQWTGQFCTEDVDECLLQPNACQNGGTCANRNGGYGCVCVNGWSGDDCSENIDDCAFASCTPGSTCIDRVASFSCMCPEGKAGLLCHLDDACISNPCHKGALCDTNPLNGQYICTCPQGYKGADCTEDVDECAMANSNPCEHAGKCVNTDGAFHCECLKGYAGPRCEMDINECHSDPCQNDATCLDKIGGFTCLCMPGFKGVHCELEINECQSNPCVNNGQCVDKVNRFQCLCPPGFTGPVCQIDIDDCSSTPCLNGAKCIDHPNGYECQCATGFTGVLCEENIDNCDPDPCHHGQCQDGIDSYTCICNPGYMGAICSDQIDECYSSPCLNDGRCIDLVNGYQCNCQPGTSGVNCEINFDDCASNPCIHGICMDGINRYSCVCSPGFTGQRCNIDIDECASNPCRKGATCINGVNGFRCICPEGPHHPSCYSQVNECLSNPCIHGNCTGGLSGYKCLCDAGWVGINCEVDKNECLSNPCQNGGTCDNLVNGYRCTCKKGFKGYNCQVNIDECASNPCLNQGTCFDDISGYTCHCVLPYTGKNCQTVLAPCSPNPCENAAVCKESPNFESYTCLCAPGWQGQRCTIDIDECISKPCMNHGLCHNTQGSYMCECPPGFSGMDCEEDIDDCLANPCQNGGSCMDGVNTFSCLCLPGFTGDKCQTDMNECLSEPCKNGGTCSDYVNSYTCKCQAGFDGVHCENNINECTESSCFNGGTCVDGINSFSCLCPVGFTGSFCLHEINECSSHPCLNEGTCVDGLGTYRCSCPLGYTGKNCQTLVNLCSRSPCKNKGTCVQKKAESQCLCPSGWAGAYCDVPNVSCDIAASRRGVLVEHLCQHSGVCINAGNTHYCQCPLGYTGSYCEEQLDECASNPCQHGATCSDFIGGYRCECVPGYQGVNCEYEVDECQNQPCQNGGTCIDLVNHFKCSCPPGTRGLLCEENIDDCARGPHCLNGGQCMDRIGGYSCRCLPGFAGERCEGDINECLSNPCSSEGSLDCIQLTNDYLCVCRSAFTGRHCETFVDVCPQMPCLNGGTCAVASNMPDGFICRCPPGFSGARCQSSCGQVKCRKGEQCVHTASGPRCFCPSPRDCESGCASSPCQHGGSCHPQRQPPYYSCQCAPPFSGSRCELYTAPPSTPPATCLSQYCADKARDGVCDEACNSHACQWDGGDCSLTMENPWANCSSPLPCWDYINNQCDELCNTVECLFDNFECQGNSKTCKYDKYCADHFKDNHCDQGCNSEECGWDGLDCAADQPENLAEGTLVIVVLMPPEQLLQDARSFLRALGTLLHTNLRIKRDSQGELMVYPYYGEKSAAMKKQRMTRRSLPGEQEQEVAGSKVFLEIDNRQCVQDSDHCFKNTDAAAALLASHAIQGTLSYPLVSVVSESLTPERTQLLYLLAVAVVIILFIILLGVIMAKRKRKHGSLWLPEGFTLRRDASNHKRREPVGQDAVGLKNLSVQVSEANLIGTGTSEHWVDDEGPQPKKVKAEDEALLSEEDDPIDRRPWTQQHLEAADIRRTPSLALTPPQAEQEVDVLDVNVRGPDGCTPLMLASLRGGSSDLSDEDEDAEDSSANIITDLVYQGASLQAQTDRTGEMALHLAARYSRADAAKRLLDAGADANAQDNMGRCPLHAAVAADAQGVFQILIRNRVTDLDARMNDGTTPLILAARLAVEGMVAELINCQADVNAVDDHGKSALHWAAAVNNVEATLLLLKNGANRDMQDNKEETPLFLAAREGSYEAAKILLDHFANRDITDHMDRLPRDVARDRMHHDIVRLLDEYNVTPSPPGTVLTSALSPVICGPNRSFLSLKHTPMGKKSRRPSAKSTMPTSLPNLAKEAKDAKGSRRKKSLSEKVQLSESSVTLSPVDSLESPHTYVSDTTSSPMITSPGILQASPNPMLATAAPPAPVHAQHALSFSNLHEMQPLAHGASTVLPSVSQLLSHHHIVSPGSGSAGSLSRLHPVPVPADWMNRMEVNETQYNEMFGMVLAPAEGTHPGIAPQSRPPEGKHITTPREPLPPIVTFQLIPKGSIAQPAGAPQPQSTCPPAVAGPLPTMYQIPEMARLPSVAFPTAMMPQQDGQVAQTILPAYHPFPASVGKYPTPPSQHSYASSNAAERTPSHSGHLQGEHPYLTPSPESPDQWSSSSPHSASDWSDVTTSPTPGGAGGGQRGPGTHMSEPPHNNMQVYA

As for `CN(C)CCCCCCNC(=O)[C@@H]1C[C@@H]2C(=O)N[C@@H](CCCCN)C(=O)N2[C@@H]1c1cccc(OCCO)c1`, the composite z-score stood at 3.04 in [1]; 2.4 in assay [2]; 0.862 in assay [3]; 1.13 in assay [4]; 1.05 in assay [5]; 2.75 in [6]. Moreover, the composite z-score in assay [7] was determined as 1.52; in assay [9], 3.58; in assay [10], 1.72. For the same molecule, the z-score in assay [8] was 0.718 (inactive).
For `COc1cc2c(cc1OC)CN(C(=O)[C@H]1[C@@H]3C(=O)O[C@@H](c4ccccc4)[C@@H](c4ccccc4)N3[C@@H](c3ccc(O)cc3)[C@]13C(=O)Nc1ccc(C#CC4=CCCCC4)cc13)CC2`, the composite z-score in assay [1] is -0.0904; in [2], 1.36; in [3] it was 0.088; in assay [4], 1.24; in assay [5] it was 1.24; in assay [6] it was 1.33. The composite z-score in assay [7] came to 1.21; in assay [9], 0.827; in assay [10], 0.421. In addition, the z-score in assay [8] is -0.139 (inactive).
Consider `O=C1c2ccccc2[C@](Cc2ccccc2I)(C(=O)NC2CC2)[C@H](c2ccc(CO)cc2)N1C1CCCCC1`, for which the composite z-score in assay [1] was -0.0129; in assay [2], 0.677; in [3], -0.0989; in [4], 0.418; in [5], 1.48; in assay [6] it was 1.62. In addition, the composite z-score in [7] was 1.41; in assay [9] it was 1.37; in assay [10], -0.926. Besides, the z-score in [8] is -4.4 (inactive).
With `O=C1O[C@H](c2ccccc2)[C@H](c2ccccc2)N2[C@H]1[C@@H](C(=O)Nc1nc3ccccc3s1)[C@]1(C(=O)Nc3ccc(C#CC4(O)CCCCCC4)cc31)[C@H]2c1ccc(OCCO)cc1`, the composite z-score in assay [1] is -0.317; in assay [2] it was 0.792; in [3] it was -0.129; in [4], 0.805; in assay [5], 0.642; in [6] it was 1.7. Further, the composite z-score is 1.06 in [7], 0.395 in assay [9] and 0.0413 in assay [10]. Also, in assay [8], the z-score was 1.97 (inactive).
On to `COC(=O)[C@@]1(Cc2ccc(OC)cc2)[C@H]2c3cc(C(=O)N4CCCC4)n(Cc4ccccc4)c3C[C@H]2CN1C(=O)c1ccccc1`, for which the composite z-score was found to be 2.67 in [1]; 0.0681 in assay [2]; 0.788 in assay [3]; 0.784 in [4]; 1.61 in [5]; 1.98 in [6]. Also, the composite z-score was 1.36 in assay [7], 2.34 in [9] and 0.671 in assay [10]. Moreover, the z-score in [8] was 0.42 (inactive).
Take `C=CCNC(=O)[C@@H]1[C@H]2C(=O)O[C@H](c3ccccc3)[C@H](c3ccccc3)N2[C@H](c2ccc(OCCO)cc2)[C@@]12C(=O)Nc1ccc(C#Cc3ccc(OC)cc3)cc12`: the composite z-score in assay [1] is -0.175; in [2], 1.14; in assay [3], 0.0969; in assay [4], 0.73; in assay [5], 1.41; in [6], 1.24. In addition, the composite z-score stood at 1.18 in assay [7], 0.4 in assay [9] and 0.283 in assay [10]. Further, the z-score in assay [8] was 0.994 (inactive).
Regarding `CN1C(=O)C2C=CC(C(O)c3ccc(-c4ccccc4)s3)N(N(c3ccccc3)c3ccccc3)C2C1=O` (stereo not given), the composite z-score is 0.415 in [1]; -0.235 in assay [2]; 0.0034 in assay [3]; 0.199 in [4]; 1.15 in [5]; 0.782 in assay [6]. Besides, the results for the composite z-score in assay [7], in assay [9] and in [10] were 0.949, 0.422 and 0.248, respectively. The z-score in assay [8] was 0.685 (inactive).
On to `C=CCC(OC(C)=O)[C@@H]1[C@@H](N(Cc2ccc(-c3ccccc3)cc2)C(=O)Cc2ccc(F)cc2)c2cc(OCCCO)ccc2N1C(=O)c1ccc(-c2ccccc2)cc1` (stereo not given in full), for which the composite z-score is 0.124 in assay [1]; 0.143 in assay [2]; -0.0145 in assay [3]; -0.0694 in [4]; -0.305 in [5]; -0.23 in [6]. Also, the composite z-score in [7] is -0.937; in assay [9], 0.0621; in assay [10] it was -0.0994. Further, in assay [8], the z-score is -0.432 (inactive).
Take `COc1ccc([C@H]2OC[C@@H]3CC4(CC=CC4)C(=O)N32)cc1`: the composite z-score is 0.0596 in [1]; -0.407 in assay [2]; -0.129 in [3]; 0.479 in [4]; -0.321 in assay [5]; -0.105 in assay [6]. The values for the composite z-score in [7], in assay [9] and in assay [10] were 1, -0.0135 and -0.236, respectively. In [8], the z-score was 1.43 (inactive).
For the molecule `COC(=O)[C@@]1(Cc2ccc(F)cc2)[C@H]2c3cc(C(=O)N(C)C)n(Cc4ccc(S(C)(=O)=O)cc4)c3C[C@H]2CN1C(=O)c1ccccc1`, the composite z-score was determined as 0.244 in [1]; 0.657 in assay [2]; 0.209 in [3]; 0.629 in assay [4]; 1.41 in assay [5]; 1.79 in [6]. Further, the composite z-score turned out to be 1.19 in assay [7], 0.198 in assay [9] and 0.0274 in [10]. Also, in assay [8], the z-score was 0.0659 (inactive).
Consider `COC(=O)[C@@]1(Cc2ccc(OC)cc2)[C@H]2c3cc(C(=O)N4CCCC4)n(Cc4ccc(OC)c(OC)c4)c3C[C@H]2CN1C(=O)c1ccccc1`, for which the composite z-score turned out to be 1.65 in assay [1]; 0.188 in assay [2]; 0.636 in [3]; 0.199 in assay [4]; 1.72 in [5]; 2.16 in assay [6]. In addition, the composite z-score in assay [7] came to 1.07; in assay [9], 1.74; in assay [10], 0.319. The z-score in assay [8] was 2.25 (inactive).
`COCCCNC(=O)[C@@]1(Cc2ccccc2N=[N+]=[N-])N=C(c2ccc(OCCCO)cc2)O[C@H]1c1ccccc1N=[N+]=[N-]`: the composite z-score in assay [1] is 0.622; in assay [2] it was 0.81; in assay [3], -0.252; in assay [4], 0.436; in assay [5], 1.37; in assay [6], 1.52. For the same molecule, the composite z-score is 0.831 in assay [7], 1.36 in [9] and -0.26 in assay [10]. Further, the z-score in assay [8] is -0.702 (inactive).
Turning to `O=C1O[C@H](c2ccccc2)[C@H](c2ccccc2)N2[C@H]1[C@@H](C(=O)NC[C@H](O)c1ccccc1)[C@]1(C(=O)Nc3ccccc31)[C@H]2c1ccc(OCCO)cc1`, the composite z-score was 0.0809 in assay [1]; 0.267 in assay [2]; -0.039 in [3]; 0.345 in assay [4]; 0.404 in assay [5]; 1.05 in [6]. Further, the values for the composite z-score in [7], in [9] and in [10] were 1.21, 0.368 and 0.0551, respectively. For the same molecule, in assay [8], the z-score is 1.8 (inactive).
Consider `CCN(CC)c1ccc(N2CC=CC34O[C@@H]5/C=C\CCC(C)OC(=O)C5[C@H]3C(=O)N(C(CO)C(C)C)[C@@H]4C2=O)cc1` (stereo not given in full), for which the composite z-score in assay [1] was 0.165; in assay [2] it was -0.892; in assay [3], -0.0316; in assay [4], -0.551; in assay [5] it was -0.455; in assay [6] it was 0.12. Moreover, the values for the composite z-score in [7], in assay [9] and in assay [10] were 1.49, -0.344 and 1.01, respectively. In addition, in assay [8], the z-score is 0.225 (inactive).
`NC(=O)[C@@H]1[C@H]2C(=O)O[C@H](c3ccccc3)[C@H](c3ccccc3)N2[C@H](c2ccc(O)cc2)[C@@]12C(=O)Nc1ccc(C#CC3(O)CCCCCC3)cc12`: the composite z-score in assay [1] was found to be 0.372; in assay [2] it was 0.167; in assay [3] it was 0.0075; in [4] it was 0.244; in assay [5], 0.0065; in [6] it was 0.959. Moreover, the composite z-score in assay [7] is 1.42; in assay [9], -0.0686; in assay [10] it was -0.0645. The z-score in assay [8] was 0.854 (inactive).
